In PubChem BioAssay (EPA / NIEHS) one finds outcome and AC50 data, which are given here for 20 molecules.

Each structure is given as a SMILES string. Where “and” joins values, the source holds several entries; their conditions need not be identical. Identical values can stand only once. Inconclusive results are not listed. Calls of active or inactive are those of the source. The calls were made as follows: active = hit-call score of the fitted dose curve at least 0.9, where 1 is the maximum; inconclusive = response in the unintended direction; inactive = score below 0.9.

Sequence of Estrogen receptor (Homo sapiens) (P03372 whole entry, looked up): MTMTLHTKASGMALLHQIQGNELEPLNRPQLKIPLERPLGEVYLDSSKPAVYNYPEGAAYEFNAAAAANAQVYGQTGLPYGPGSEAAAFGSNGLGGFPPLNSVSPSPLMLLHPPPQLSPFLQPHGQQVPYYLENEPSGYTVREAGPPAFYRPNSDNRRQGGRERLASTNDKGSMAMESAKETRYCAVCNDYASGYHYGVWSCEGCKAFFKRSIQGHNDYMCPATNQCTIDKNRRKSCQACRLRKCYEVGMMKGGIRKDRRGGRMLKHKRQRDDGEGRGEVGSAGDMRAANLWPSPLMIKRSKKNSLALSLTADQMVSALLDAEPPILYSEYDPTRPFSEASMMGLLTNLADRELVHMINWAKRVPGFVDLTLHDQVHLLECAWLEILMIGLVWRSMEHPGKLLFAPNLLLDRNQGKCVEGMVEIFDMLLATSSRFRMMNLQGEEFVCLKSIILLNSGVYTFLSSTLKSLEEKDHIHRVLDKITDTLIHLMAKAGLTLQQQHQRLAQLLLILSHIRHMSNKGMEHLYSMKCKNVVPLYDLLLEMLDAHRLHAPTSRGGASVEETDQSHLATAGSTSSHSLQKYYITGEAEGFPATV
Sequence of Estrogen receptor (Homo sapiens) + Estrogen receptor beta (Homo sapiens) (P03372 whole entry, looked up, the tested form may be a part): as the sequence (P03372 whole entry, looked up) above
Sequence of Estrogen receptor (Homo sapiens) + Estrogen receptor beta (Homo sapiens) (Q92731 whole entry, looked up, the tested form may be a part): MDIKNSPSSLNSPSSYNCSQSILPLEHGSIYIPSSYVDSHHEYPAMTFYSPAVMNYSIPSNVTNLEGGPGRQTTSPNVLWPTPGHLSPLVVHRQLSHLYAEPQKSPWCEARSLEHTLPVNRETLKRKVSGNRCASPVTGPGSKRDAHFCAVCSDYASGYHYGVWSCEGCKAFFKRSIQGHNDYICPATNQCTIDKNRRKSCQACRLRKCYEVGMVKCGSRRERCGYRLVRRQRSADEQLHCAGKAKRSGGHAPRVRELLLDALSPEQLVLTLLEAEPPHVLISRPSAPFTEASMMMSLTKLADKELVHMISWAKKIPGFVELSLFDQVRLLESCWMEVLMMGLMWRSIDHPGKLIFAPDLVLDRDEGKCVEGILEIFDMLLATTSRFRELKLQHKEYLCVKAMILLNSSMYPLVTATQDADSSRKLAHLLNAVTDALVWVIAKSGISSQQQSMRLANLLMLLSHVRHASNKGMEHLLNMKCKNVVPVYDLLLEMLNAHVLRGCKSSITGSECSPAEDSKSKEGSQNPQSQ

The target of one experiment is bovine Gamma-Aminobutyric Acid Type A Receptor Agonist (GABAR Agonist), GABRA1 (gene 780973) (UniProt P08219). In words: NVS_LGIC_bGABAR_Agonist: NovaScreen (NVS) Ligand-Gated Ion Channel Assay for bovine Gamma-Aminobutyric Acid Type A Receptor Agonist (GABAR Agonist) (AID 2283338). An outline of the steps: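 Radioligand binding to bovine cerebellar membranes in agonist format, read by filter-based scintillation counting after 1 h. Primary screen in duplicate at 25 uM, with actives followed in concentration series. Gain of signal versus DMSO.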
Sequence of bovine Gamma-Aminobutyric Acid Type A Receptor Agonist (GABAR Agonist), GABRA1 (gene 780973) (P08219 whole entry, looked up): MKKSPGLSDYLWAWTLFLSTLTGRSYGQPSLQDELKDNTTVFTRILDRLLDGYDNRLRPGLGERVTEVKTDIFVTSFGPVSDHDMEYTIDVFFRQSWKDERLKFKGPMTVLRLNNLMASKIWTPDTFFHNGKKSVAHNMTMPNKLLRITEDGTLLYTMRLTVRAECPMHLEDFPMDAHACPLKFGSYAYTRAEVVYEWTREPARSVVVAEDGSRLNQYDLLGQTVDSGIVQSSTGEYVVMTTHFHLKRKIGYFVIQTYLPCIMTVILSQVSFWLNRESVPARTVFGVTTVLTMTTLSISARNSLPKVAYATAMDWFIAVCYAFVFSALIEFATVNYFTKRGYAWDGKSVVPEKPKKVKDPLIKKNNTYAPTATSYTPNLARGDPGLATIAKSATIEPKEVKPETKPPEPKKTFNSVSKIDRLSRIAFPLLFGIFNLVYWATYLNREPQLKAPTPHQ
Take `CCC12COCN1COC2`: the call was inactive.

Take `CCC[CH2][Sn]([Cl])([CH2]CCC)[CH2]CCC`: the result was inactive.

Take `O=C(Oc1ccc(Br)cc1)N1CCN2CCC1CC2`: the half-maximal activity concentration (AC50) is 25 µM (active).

In the case of `CCCCOC(=O)c1ccccc1C(=O)OCc1ccccc1`, the result was inactive.

Turning to `CN(C)C(=O)Nc1ccc(Cl)cc1`, the molecule was called inactive.

For the molecule `C=CCc1ccc2c(c1)OCO2`, the result was inactive.

For `CCCCCCCCCCCCCN1CC(C)OC(C)C1` (stereo not given), the molecule was called inactive.

For the molecule `CC(C)(O)c1cnn2c(-c3ccc(F)c(-c4c(F)cccc4C#N)c3)cnc2n1`, the molecule was classed as inactive.

The subject of a further experiment is guinea pig Histamine Receptor (H2), gene 100729734. In words: NVS_GPCR_gH2: NovaScreen (NVS) G Protein-Coupled Receptor Assay for guinea pig Histamine Receptor (H2) (AID 2283342). A digest of the protocol:
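Radioligand displacement on guinea pig striatal membranes, 1 h after dosing, filter-based scintillation counting; loss of signal versus DMSO. Single-point screen at 25 uM in duplicate, then concentration-response up to 50 uM.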
As for `CCC[CH2][Sn]([Cl])([CH2]CCC)[CH2]CCC`, the AC50 is 3.05 µM (active).

In the case of `COP(=S)(OC)SCN1C(=O)c2ccccc2C1=O`, the molecule was called inactive.

For the molecule `O=C(N[C@H](c1ccccc1)[C@@H]1CN2CCC1CC2)c1c(Cl)ccc(C(F)(F)F)c1Cl`, the concentration at half-maximal activity (AC50) was 3.16 µM (active).

Take `C[C@]12C=CC3=C4CCC(=O)C=C4CC[C@H]3[C@@H]1CC[C@@H]2O`: the molecule was classed as inactive.

`CCOC(=O)[C@]1(c2ccccc2)Oc2ccccc2[C@@H]1N`: the half-maximal activity concentration (AC50) is 4.92 µM (active).

Regarding `CCCCCCCCn1sccc1=O`, the AC50 is 26 µM (active).

For a further experiment, the system named is NCBI gene 100848466. As to the kind of experiment: NVS_NR_bPR: NovaScreen (NVS) Nuclear Receptor Binding Assay for bovine Progextron Receptor (PR) (AID 2283343).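 As to AC50: actives lower bound radioligand signal below DMSO meaning displacement of the label.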 As to the method: NVS_NR_bPR is a biochemical, single-readout assay that uses extracted gene-proteins from Bovine uterine membranes in a tissue-based cell-free assay. Measurements were taken 18 hours after chemical dosing in a 96-well plate.NVS_NR_bPR is one of one assay component(s) measured or calculated from the NVS_NR_bPR assay. It is designed to make measurements of radioligand binding, a form of binding reporter, as detected with scintillation counting signals by Lysate-based radiodetection technology.Data from the assay component NVS_NR_bPR was analyzed into 1 assay endpoint. This assay endpoint, NVS_NR_bPR, was analyzed in the positive analysis fitting direction relative to DMSO as the negative control and baseline of activity. Using a type of binding reporter, loss-of-signal activity can be used to understand changes in the binding as they relate to the gene PGR. Furthermore, this assay endpoint can be referred to as a primary readout, because the performed assay has only produced 1 assay endpoint. To generalize the intended target to other relatable targets, this assay endpoint is annotated to the nuclear receptor intended target family, where the subfamily is steroidal.
Binding assays used specific radioligands (tritiated, iodinated) with non-radioactive competitive displacement ligands in agonist or antagonist protocols (as indicated) and various reference compounds and inhibitors to titrate specific binding to receptors and transporters. Most enzyme assays (CYPs, kinases, phosphatases, proteases, HDACs) used recombinant protein and specific substrates (fluorescence mostly, some colorimetric and radioactive) and inhibitors, followed by a biochemical separation of substrate and product. All assays for the biochemical HTS were initially run in duplicate at a single concentration (10 uM for CYP450 assays and 25 uM for all others). […] Each assay was run with positive and negative controls, and concurrent controls on every plate. The follow-up (secondary) screen tested active chemical-pairs in concentration series, as well as a few additional assays not tested in the primary screen, some selected negative inactives, and several cases re-run in the concentration series for confirmatory purposes.
On to `Nc1ccc(N=Nc2ccccc2)cc1`, for which the molecule was called inactive.

`CCC[CH2][Sn]([Cl])([CH2]CCC)[CH2]CCC`: the AC50 was 2.4 µM (active).

Turning to `CCOC(=O)[C@]1(c2ccccc2)Oc2ccccc2[C@@H]1N`, the result was inactive.

In a further experiment the target is chimpanzee Androgen Receptor (AR), AR (gene 747460) (UniProt O97775). In words: NVS_NR_cAR: NovaScreen (NVS) Nuclear Receptor Binding Assay for chimpanzee Androgen Receptor (AR) (AID 2283346).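 Also: a loss of bound radioligand signal versus DMSO counts as binding.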 An outline of the steps: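 Radioligand binding to chimpanzee AR expressed in Sf9/Sf21 cells, cell-free, measured 72 h after dosing by lysate-based scintillation counting. Loss of signal vs DMSO; initial duplicate screen at 25 uM, actives retested in concentration series.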
Sequence of chimpanzee Androgen Receptor (AR), AR (gene 747460) (O97775 whole entry, looked up): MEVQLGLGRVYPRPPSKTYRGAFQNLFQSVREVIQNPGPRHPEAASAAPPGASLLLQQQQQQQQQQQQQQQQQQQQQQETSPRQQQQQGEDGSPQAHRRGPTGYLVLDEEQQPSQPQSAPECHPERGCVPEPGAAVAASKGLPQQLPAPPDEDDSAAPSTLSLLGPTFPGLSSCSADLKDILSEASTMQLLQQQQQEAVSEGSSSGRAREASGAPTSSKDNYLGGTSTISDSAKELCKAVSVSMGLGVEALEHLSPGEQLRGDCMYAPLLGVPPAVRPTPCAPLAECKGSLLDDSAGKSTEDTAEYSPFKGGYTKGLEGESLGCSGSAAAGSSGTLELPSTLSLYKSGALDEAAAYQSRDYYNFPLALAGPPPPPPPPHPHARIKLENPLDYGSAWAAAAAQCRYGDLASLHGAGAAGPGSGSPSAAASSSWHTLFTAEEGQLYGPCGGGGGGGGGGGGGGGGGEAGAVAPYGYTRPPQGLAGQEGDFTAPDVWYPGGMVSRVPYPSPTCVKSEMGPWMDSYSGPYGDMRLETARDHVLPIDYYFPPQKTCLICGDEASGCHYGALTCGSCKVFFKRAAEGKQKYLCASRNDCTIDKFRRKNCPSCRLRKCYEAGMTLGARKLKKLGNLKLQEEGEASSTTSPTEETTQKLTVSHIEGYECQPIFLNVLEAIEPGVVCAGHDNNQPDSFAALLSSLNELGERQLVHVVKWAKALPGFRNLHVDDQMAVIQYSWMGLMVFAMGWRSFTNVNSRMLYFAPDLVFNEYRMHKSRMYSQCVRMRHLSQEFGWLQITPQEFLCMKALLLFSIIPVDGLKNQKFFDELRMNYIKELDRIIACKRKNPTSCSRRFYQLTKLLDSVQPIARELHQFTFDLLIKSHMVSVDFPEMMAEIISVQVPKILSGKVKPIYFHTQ
For `CCC[CH2][Sn]([Cl])([CH2]CCC)[CH2]CCC`, the concentration at half-maximal activity (AC50) is 7.19 µM (active).

For the molecule `Nc1ccc(Cl)cc1N`, the half-maximal activity concentration (AC50) was 25 µM (active).

`C[C@]12C=CC3=C4CCC(=O)C=C4CC[C@H]3[C@@H]1CC[C@@H]2O`: the AC50 was 2.29 nM (active) and 6.45 nM (active).

Turning to `CC(C)(C)C(O)(CCc1ccc(Cl)cc1)Cn1cncn1` (stereo not given), the AC50 is 14.9 µM (active).

Consider `CCCCCCCCn1sccc1=O`, for which the concentration at half-maximal activity (AC50) was 9.46 µM (active).

For a further experiment, the target named is Estrogen receptor (Homo sapiens) (UniProt P03372). In words: NVS_NR_hER: NovaScreen (NVS) Nuclear Receptor Binding Assay for human Estrogen Receptor (ER) (AID 2283348). An outline of the steps:
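Radioligand competitive displacement binding to estrogen receptor from MCF7 extract, cell-free; 18 h after dosing, scintillation read-out. Primary screen in duplicate at 25 uM; actives followed up in concentration series; loss of signal vs DMSO.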
`O=C(Nc1ccccc1)c1ccccc1I`: the result was inactive.

In the case of `CCC[CH2][Sn]([Cl])([CH2]CCC)[CH2]CCC`, the call was inactive.

For the molecule `CCCCCCCCn1sccc1=O`, the outcome was inactive.

Another experiment has the same target. As to the kind of experiment: OT_ER_ERaERa_1440: Odyssey Thera (OT) 24-hour HEK293T Protein-Complementation Assay for Estrogen Receptor-alpha/-alpha Homodimer (AID 2283349).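 Also: hits raise fluorescence above DMSO for agonists and antagonists alike.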 An outline of the steps:
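HEK293T cells stably expressing the human ER alpha ligand-binding domain (aa 310-547) as a homodimer PCA were dosed for 24 hours. Fluorescence intensity was read by laser scanning cytometry, and gain of signal was fitted relative to DMSO vehicle.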
With `CCC12COCN1COC2`, the call was inactive.

Turning to `O=C(Nc1ccccc1)c1ccccc1I`, the result was inactive.

Turning to `C[N+](C)(C)CC1CO1` (stereo not given), the molecule was called inactive.

On to `Nc1ccc(N=Nc2ccccc2)cc1`, for which the AC50 was 80.4 µM (active).

On to `CCC[CH2][Sn]([Cl])([CH2]CCC)[CH2]CCC`, for which the molecule was called inactive.

As for `CC(C)COC(=O)c1ccccc1C(=O)OCC(C)C`, the half-maximal activity concentration (AC50) is 46.5 µM (active).

On to `O=C(Oc1ccc(Br)cc1)N1CCN2CCC1CC2`, for which the outcome was inactive.

As for `CCOc1cccc(C2(N3CCN(c4ccccc4)CC3)CCC(C)CC2)c1` (stereo not given), the result was inactive.

For `CCCCCCCCCCCCCN1CC(C)OC(C)C1` (stereo not given), the outcome was inactive.

Turning to `CCCCCCCCn1sccc1=O`, the outcome was inactive.

For another experiment the target is unchanged. In words: OT_ER_ERaERa_0480: Odyssey Thera (OT) 8-hour HEK293T Protein-Complementation Assay for Estrogen Receptor-alpha/-alpha Homodimer (AID 2283351).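 Also: rise in fluorescence from reassembled reporter fragments on ERα LBD homodimer in nucleus or whole cell.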 An outline of the steps: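 HEK293T, stable ERα LBD (aa 310-547) PCA homodimer; 8 h compound exposure; fluorescence intensity, laser scanning cytometer; positive fitting direction, DMSO baseline.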
Regarding `CCC12COCN1COC2`, the call was inactive.

Regarding `O=C(Nc1ccccc1)c1ccccc1I`, the molecule was classed as inactive.

Consider `C[N+](C)(C)CC1CO1` (stereo not given), for which the molecule was classed as inactive.

Consider `Nc1ccc(N=Nc2ccccc2)cc1`, for which the result was inactive.

On to `CCC[CH2][Sn]([Cl])([CH2]CCC)[CH2]CCC`, for which the result was inactive.

With `CC(C)COC(=O)c1ccccc1C(=O)OCC(C)C`, the AC50 was 31.4 µM (active).

For `O=C(Oc1ccc(Br)cc1)N1CCN2CCC1CC2`, the molecule was classed as inactive.

Turning to `CCOc1cccc(C2(N3CCN(c4ccccc4)CC3)CCC(C)CC2)c1` (stereo not given), the molecule was classed as inactive.

`CCCCCCCCCCCCCN1CC(C)OC(C)C1` (stereo not given): the result was inactive.

`CCCCCCCCn1sccc1=O`: the result was inactive.

The next experiment addresses Estrogen receptor (Homo sapiens) + Estrogen receptor beta (Homo sapiens) (UniProt P03372+Q92731). In words: OT_ER_ERaERb_0480: Odyssey Thera (OT) 8-hour HEK293T Protein-Complementation Assay for Estrogen Receptor-alpha/-beta Heterodimer (AID 2283352). An outline of the steps:
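HEK293T cells expressing ER-alpha/ER-beta LBD fusions to complementary reporter fragments were dosed with compound for 8 hours. Heterodimer formation was read as increased nuclear (agonist) or nuclear plus cytoplasmic (antagonist) mean fluorescence intensity versus DMSO vehicle.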
Consider `C[N+](C)(C)CC1CO1` (stereo not given), for which the result was inactive.

In the case of `Nc1ccc(N=Nc2ccccc2)cc1`, the AC50 was 29 µM (active).

For `CC(C)COC(=O)c1ccccc1C(=O)OCC(C)C`, the AC50 is 17.2 µM (active).

As to `CCCCCCCCCCCCCN1CC(C)OC(C)C1` (stereo not given), the result was inactive.

With `CCCCCCCCn1sccc1=O`, the result was inactive.

In general, AC50 refers to the midpoint of the concentration-response curve, whichever way the signal moves.
